Results taken from PubChem BioAssay (NCATS).
Results filed as inconclusive are left out. The source made the active and inactive calls. Calls follow the shape of the dose curve; as a rule, active = well fitted inhibition curve with a large enough effect; inconclusive = small, poorly fitted or top-dose-only effect; inactive = flat fitted curve, though single readings scatter.

tested on: NIH3T3; assay: qHTS assay to identify novel small-molecules to repurpose for Merkel cell carcinoma treatment (AID 1296009); conditions: MCC and control cell lines, CellTiter-Glo viability, 72 h; at 44.8 µM (top of the series) unless noted; also: nearly all actives have a fitted effect of over 60% in size
Excerpt: MCC is a rare and aggressive neuroendocrine skin cancer with limited treatment options. Approximately 80% of MCCs have the Merkel cell polyomavirus (MCPyV) DNA integrated into the host genome (virus-positive: VP-MCC) and viral oncogenes drive oncogenesis. The remaining MCCs are virus-negative (VN-MCC) and are caused by UV mutagenesis. To identify novel treatments for VP-MCC and/or VN-MCC we screened three VP-MCC cell lines (WAGA, MKL-1, MKL-2), three VN-MCC cell lines (MCC-13, MCC-26, UISO), and four immortalized, non-transformed control cell lines (HaCaT, HEK293T, CRL7250, NIH-3T3) against ~2,400 compounds in the NCGC Pharmaceutical Collection (NPC) and ~1,900 compounds in the Mechanism Interrogation PlatE (MiPE). Using cell viability as a readout (CellTiter-Glo assay) we found both overlapping and distinct drugs that can be repurposed for the treatment of VP-MCC and VN-MCC.
A high-throughput screen was conducted in 1536-well white flat bottom plates (Corning) on a Kalypsys robotic system. Cell lines WAGA, MKL-1, MKL-2, MCC-13, MCC-26, UISO, HaCaT, HEK293T, CRL7250, and NIH-3T3 were screened against 2 small molecule annotated drug libraries NPC and MIPE in dose response (8 and 11 pt. respectively) measuring cell viability after 72 hours of incubation. […] A 1,536 pintool (Kalypsys) was used to transfer 23 nL of compound in DMSO to the 1,536-well assay plates. After 72 hr incubation at 37 degree celsius, 2.5 uL of CellTiter-Glo (Promega) was dispensed into each well using a BiorapTR. Plates were incubated at room temperature for 10 min, transferred to a ViewLux (PerkinElmer) and the luminescence was recorded using an exposure time of 2 seconds. Relative luminescence units (RLUs) were normalized to in-plate controls (no cells as a positive (cytotoxicity) control, DMSO as negative control) and the normalized data was processed using NCATS in-house software.

Row | SMILES | outcome
1 | C[C@]12CC[C@H]3[C@@H]([C@H](O)CC4=CC(=O)CC[C@@]43C)[C@@H]1CC[C@@H]2O | inactive
2 | CC1=C2C[C@H]3[C@@H](CC=C4C[C@@H](O)CC[C@@]43C)[C@@H]2CC[C@]12O[C@@H]1C[C@H](C)CN[C@H]1[C@H]2C | inactive
3 | CO[C@H]1[C@H](O)[C@H](O[C@H]2CC[C@]3(C)C4CC[C@]5(C)[C@H](C6=CC(=O)OC6)CC[C@]5(O)C4CC[C@@H]3C2)O[C@@H](C)[C@@H]1O (stereo not given in full) | inactive [at 17.4 µM]
4 | C[C@@H]1C(=O)O[C@H]2[C@H](O)[C@@]34[C@@H]5OC(=O)[C@@]3(O[C@@H]3OC(=O)[C@@H](O)[C@@]34[C@H](C(C)(C)C)[C@H]5O)[C@@]12O | inactive [at 17.4 µM]
5 | COC1=CC(=O)O[C@@H](CCc2ccccc2)C1 | inactive
6 | COc1ccccc1CN[C@H]1C2CCN(CC2)[C@H]1C(c1ccccc1)c1ccccc1 | inactive
7 | CCC(C)(OC(C)=O)C(=O)O[C@H]1[C@H](OC(C)=O)C[C@@H]2[C@@](C)([C@@H]3C[C@H]4C=CO[C@H]4O3)[C@H](C)C[C@H](OC(C)=O)[C@@]2(COC(C)=O)[C@@]12CO2 (stereo not given in full) | inactive [at 17.4 µM]
8 | COC1CC(OC2CCC3(C)C(CCC4C3CCC3(C)C(C5=CC(=O)OC5)C(OC(C)=O)CC43O)C2)OC(C)C1OC1OC(CO)C(O)C(O)C1O (stereo not given) | inactive [at 17.4 µM]
9 | Cc1cccc(NC(=O)N[C@@H]2N=C(c3ccccc3)c3ccccc3N(C)C2=O)c1 | inactive
10 | CN(C(=O)Cc1ccccc1)C(CN1CCCC1)c1ccccc1 (stereo not given) | inactive
11 | CCC1NC(=O)C2C(Cl)C(Cl)CN2C(=O)C(C(C)O)NC(=O)CC(c2ccccc2)NC(=O)C(CO)NC1=O (stereo not given) | inactive [at 17.4 µM]
12 | N#C[C@@H](O[C@@H]1O[C@H](CO[C@@H]2O[C@H](CO)[C@@H](O)[C@H](O)[C@H]2O)[C@@H](O)[C@H](O)[C@H]1O)c1ccccc1 | inactive [at 17.4 µM]
13 | CN1CCC[C@@H]1Cc1c[nH]c2ccc(Nc3ncccc3[N+](=O)[O-])cc12 | inactive
14 | Clc1ccc(N2C[C@H]3CC[C@@H](C2)N3)nn1 | inactive
15 | C[C@H]1C(=O)O[C@H]2[C@H](O)[C@]34C5OC(=O)[C@]3(O[C@@H]3OC(=O)[C@H](O)C34[C@H](C(C)(C)C)[C@H]5O)C12O (stereo not given in full) | inactive [at 17.4 µM]
16 | Cc1cn(C[C@H](N)C(=O)O)c(=O)n(Cc2cc(-c3ccccc3)sc2C(=O)O)c1=O | inactive
17 | COCC1OC(=O)c2coc3c2C1(C)C1=C(C3=O)C2CCC(=O)C2(C)CC1O (stereo not given) | inactive
18 | CCC(C)(C#N)O[C@@H]1O[C@H](CO)[C@@H](O)[C@H](O)[C@H]1O (stereo not given in full) | inactive
19 | COC(=O)C1(C)CCC(=O)C2(C)c3c(O)cc(C(C)C)cc3C(O)C(OC(C)=O)C12 (stereo not given) | inactive [at 17.4 µM]
20 | CCN1CC2(COC)C3[C@@H](OC)C4C1C3(C1C[C@]3(O)[C@H](OC(=O)c5ccccc5)C1[C@]4(OC(C)=O)[C@@H](O)[C@@H]3OC)[C@H](OC)C[C@H]2O (stereo not given in full) | inactive

Row | SMILES | outcome
21 | CC(N)Cc1c[nH]c2ccccc12 (stereo not given) | inactive
22 | COC1C(O)C(C)OC(OC2C(CO)O[C@@H](O[C@@H]3CC4CCC5C(CC[C@]6(C)[C@@H](C7=CC(=O)OC7)CC[C@]56O)[C@@]4(C)[C@H](O)C3)C(O)C2O)C1O (stereo not given in full) | inactive [at 17.4 µM]
23 | C/C=C(\C)C(=O)O[C@H]1[C@H](OC(C)=O)[C@]2(CO)[C@H](O)[C@H](O)[C@]3(C)C(=CCC4[C@@]5(C)CC[C@H](O[C@@H]6O[C@H](C(=O)O)[C@@H](O)[C@H](O[C@@H]7OC[C@H](O)[C@H](O[C@@H]8OC[C@H](O)[C@H](O)[C@H]8O)[C@H]7O)[C@H]6O[C@@H]6O[C@H](CO)[C@@H](O)[C@H](O)[C@H]6O)C(C)(C)C5CC[C@]43C)[C@@H]2CC1(C)C (stereo not given in full) | inactive [at 9.27 µM]
24 | CO[C@@H]1[C@H](O)[C@@H](O[C@@H]2C[C@H]3CC[C@@H]4C(CC[C@]5(C)[C@@H](C6=CC(=O)OC6)CC[C@]45O)[C@@]3(C)[C@H](O)C2)O[C@H](C)[C@@H]1O[C@@H]1O[C@H](CO)[C@@H](O)[C@H](O)[C@H]1O (stereo not given in full) | inactive [at 17.4 µM]
25 | N#CC(OC1OC(COC2OC(CO)C(O)C(O)C2O)C(O)C(O)C1O)c1ccccc1 (stereo not given) | inactive [at 17.4 µM]
26 | C=CC(C)(C)c1[nH]c2cccc3c2c1C[C@@H]1[C@@H]3[C@@H](OC(C)=O)[C@H](C)CN1C | inactive
27 | C=C[C@H]1[C@H](O[C@@H]2O[C@H](CO)[C@@H](O)[C@H](O)[C@H]2O)OC=C2C(=O)OCC[C@H]21 | inactive
28 | CCc1[nH]c2ccc(OC)cc2c1CCN(C)C | inactive
29 | CCN1C[C@]2(COC)[C@H](O)C[C@H](OC)[C@]34[C@@H]5C[C@]6(O)[C@H](OC(=O)c7ccccc7)[C@@H]5[C@@](O)([C@H]([C@H](OC)[C@H]23)[C@@H]14)[C@@H](O)[C@@H]6OC | inactive
30 | CN1C(=O)N(c2ccc(C#N)c(C(F)(F)F)c2)C(=O)[C@]1(CO)c1ccccc1 | inactive
31 | CC1=C2C(=O)C3[C@@H](CC=C4C[C@@H](O)CC[C@@]43C)[C@@H]2CC[C@]12O[C@@H]1C[C@H](C)CN[C@H]1[C@H]2C (stereo not given in full) | inactive [at 17.4 µM]
32 | CCN1C[C@]2(COC(=O)c3ccccc3N3C(=O)C[C@H](C)C3=O)CC[C@H](OC)[C@@]34[C@@H]5C[C@H]6[C@H](OC)[C@@H]5[C@](O)(C[C@@H]6OC)[C@](O)([C@@H](OC)[C@H]23)[C@@H]14 | inactive
33 | CC[C@H]1CN2CC[C@H]1C[C@@H]2[C@@H](O)c1ccnc2ccc(OC)cc12 | inactive
34 | COC1CC(OC2CCC3(C)C(=CCC4C3CCC3(C)C(C(C)OC5OC(COC6OC(CO)C(O)C(O)C6O)C(O)C(O)C5O)CCC43O)C2)OC(C)C1OC1OC(C)C(O)C(OC)C1O (stereo not given) | inactive [at 9.27 µM]
35 | CN1CCCC1CCOC(c1cc2nccc(C(=O)O)c2[nH]1)c1ccccc1Cl (stereo not given) | inactive
36 | CCCN1CCO[C@H]2c3cc(O)ccc3OC[C@@H]21 | inactive
37 | CN(C)CCc1c[nH]c2ccc(CN3CCN(C)S3(=O)=O)cc12 | inactive
38 | COC(=O)C12C(=O)C(C)(O)C(=O)C1(C)C(C)=CC1C34CCC(OC3=O)C(C)(CO)C4CCC12C (stereo not given) | inactive [at 17.4 µM]
39 | CC(=O)OC1CC(O)C(C)(C)C2CC(OC(C)=O)C3(C)C(CCC4(C)C(c5ccoc5)C(=O)C5OC543)C12C (stereo not given) | inactive [at 17.4 µM]
40 | CC(C)[C@@H](CN1CC[C@@](C)(c2cccc(O)c2)[C@@H](C)C1)NC(=O)[C@H]1Cc2ccc(O)cc2CN1 | inactive
